Only a selection was taken, and hits are over-represented in it overall.
Pf Dd2 inh: blocks in vitro growth of P. falciparum Dd2. P. falciparum Dd2 growth, SYBR Green, 72 h. Potency, µM (highest dose often 28.9 µM), most hits filed as inhibitors. actives 4.3% (n = 120,000). AID 1347417; active = well fitted inhibition curve with a large enough effect; note: nearly all actives have a fitted effect of over 65% in size
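Infected erythrocytes (Dd2, 0.3% parasitemia, 2.5% hematocrit final) are added to compound in RPMI-1640/Albumax II medium, grown 72 h at 37C in low oxygen, then lysed with saponin/Triton-X containing SYBR Green and read by fluorescence.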
Hits are given with their value; - = inactive; [ ] = dose if it differs, or a comment.

SMILES | Pf Dd2 inh
COc1ccc(C2Cn3nnc(C(=O)N4CCN(C(=O)c5cc(C)ccc5C)CC4)c3CO2)cc1 (stereo not given) | -
O=C(CSc1nc2c([nH]c3ccccc32)c(=O)n1-c1ccc(F)cc1)N1CCCCC1 | -
COc1ccccc1-c1nc2nccc(-c3ccc(Br)s3)n2n1 | -
O=C(NC1CCCN(c2cc(-c3ccc(F)cc3)[nH]n2)C1)c1ccccc1Cl (stereo not given) | -
CC(=O)Nc1ccc(CN2CCC3(CC2)CC(c2cccc(C(F)(F)F)c2)=NO3)cc1 | 10µM
CCc1noc(-c2cn(C3CCN(C(=O)c4ccc(OC)cc4)CC3)nn2)n1 | -
Cc1cccn2c(Nc3ccc4c(c3)OCCO4)c(-c3ccc(Br)o3)nc12 | 8.9µM
CC(=O)N1CCC[C@H]1C(=O)N1CCc2nc(C)nc(NC3CC3)c2CC1 | -
Cn1cc(CN2CCN(C(=O)Cc3ccccc3)CC2)ccc1=O | -
Cc1noc([C@H]2CCN(S(=O)(=O)c3cn(C)cn3)C[C@H]2NC(=O)C2CC2)n1 | -[5.79 µM]
O=C1CCC2(CCN1CC1CC1)CCN(S(=O)(=O)c1ccccc1F)CC2 | -
C=CCNC(=O)CCc1c(C)nn(-c2ccc(F)cc2)c1Oc1cccc(F)c1 | -
CCOC(=O)C1(Cc2ccccc2)CCCN(S(=O)(=O)c2cccs2)C1 (stereo not given) | -
CCOC(=O)c1ccccc1NC(=O)c1cnn(-c2ccc(OC)cc2)c1C1CCN(C(=O)OC(C)(C)C)CC1 | -
COc1ccccc1-c1cnc(Nc2ccc3c(c2)OCCO3)c2c1CCO2 | -
CN(C)C(=O)c1cccnc1OC1CCN(S(=O)(=O)Cc2ccccc2Cl)C1 (stereo not given) | -
CC(C)c1nc2c(c(-c3ccc(Cl)cc3)n1)CCN(Cc1cccnc1)CC2 | 11.2µM
COc1ccc(OC)c(CN2CCC3(CC2)OCCN(Cc2ccccc2)C3=O)c1 | -
CC1CCC(NC(=O)c2cc3n(n2)CC(c2ccc4c(c2)OCO4)OC3)CC1 (stereo not given) | -
Cc1ccc(NC(=O)Cn2ccn3nc(-c4ccc(F)cc4)c(CO)c3c2=O)cc1F | -
Cc1ccc(-c2cccc(CN)c2)c(C)c1 | 14µM
Cc1ccc(N2CCN(S(=O)(=O)c3ccc(Cl)c4ccccc34)CC2)c(C)c1 | -
Clc1cccc(-c2cnc([C@@H]3COCCN3C3CCCCC3)[nH]2)c1 | 11µM
Cc1ccc(-c2cc3c(ccn3Cc3cccnc3)c(C3=CCOCC3)n2)cn1 | -
Cc1ccccc1NC(=O)N1CCCC(Cn2c(C3CC3)nc3cccnc32)C1 (stereo not given) | -
SMILES | Pf Dd2 inh
COc1ccc(Cc2nc3nccc(-c4ccc5c(c4)OCCCO5)n3n2)cc1 | -
COc1ccc(-c2noc([C@@H]3CCCN3C(=O)c3ccc(F)cc3Cl)n2)cc1 | -
CC(=O)N1CCc2c(sc3c2c(=O)n(-c2ccccc2)c(=O)n3CC(=O)Nc2ccccc2)C1 | -
CCCS(=O)(=O)NCCc1ncc(C)n1Cc1ccccc1 | -
O=C1CC(c2c(Cl)cccc2Cl)c2c(ccc3ccccc23)N1 (stereo not given) | -
CCN1CCN(Cc2c(O)ccc3cc(-c4ccc(OC)cc4)c(=O)oc23)CC1 | 5.6µM
Cn1ncc(N2CCC(NC(=O)c3ccccc3)CC2)cc1=O | -
Fc1cccc(CN2CCC(Oc3ccc(-c4noc(C5CC5)n4)cc3)C2)c1 (stereo not given) | -[5.79 µM]
Cc1ccccc1Nc1cnc2ccc(-c3cccc(CO)c3)nn12 | 2.51µM
COCCN1C(=O)c2ccccc2C(C(=O)NCCc2c[nH]c3ccccc23)C12CCCC2 (stereo not given) | -
NCCN1C(=O)CC[C@H]2CN(C(=O)c3ccc(Cl)s3)CC[C@H]21 | -
COc1ccccc1Cc1nc2ccccc2nc1SCC(=O)N1CCCCC1 | -
COCCCNC(=O)c1c(C)noc1-c1cc(OC)c(OC)c(OC)c1 | -
CC(=O)N1CCC(N2C[C@@H]3C[C@H]2C(=O)N(Cc2ccccn2)c2ccccc2O3)CC1 | -
CN(C)C[C@@H]1CN(S(C)(=O)=O)C[C@H]1NC(=O)c1ccc(F)cc1F | -
Cc1cc(C(=O)N[C@@H]2CN(c3ncccn3)C[C@H]2CO)n(C)n1 | -
O=C(c1cccnc1)N1CCCC(c2noc(COc3ccccc3F)n2)C1 (stereo not given) | -
Cn1cc(CN2C[C@H](C(=O)NCc3cccc(F)c3)C[C@H]2c2cccc(C(F)(F)F)c2)cn1 | 8.9µM
COC(=O)Cc1c(C)c2ccc3c(c2oc1=O)CN(Cc1ccccc1OC)CO3 | 13µM
Cc1cc(C(=O)N2CC(F)(F)C[C@H]2c2nc(C3CC3)no2)c(C)o1 | 3.16µM
C#CCOc1ccc(C(=O)N[C@@H]2CN(C3CCN(C)CC3)CCC[C@H]2O)cc1 | -
CNC(=O)[C@@H]1CN(Cc2ccc3cc[nH]c3c2)C[C@H]1c1nc(C)no1 | -
COc1ccc(OC)c(NC(=O)CSC2=Nc3ccccc3C3=NC(CC(=O)NCc4ccco4)C(=O)N23)c1 (stereo not given) | -

Bioassay records: PubChem, National Center for Advancing Translational Sciences (NCATS)
